# Experimental data reported in PubChem BioAssay (Tox21).
# Unmarked numbers belong to inactive results. Inconclusive results are not listed. A call without a number means that no potency is given here. Calls of active or inactive are those of the source. Unless noted, calls come from the whole dose curve; as a rule, active = well fitted curve in the direction sought with a large enough effect in the repeat runs; inconclusive = weak or mixed curves; inactive = no such curve, though single readings can be large; an effect the other way counts as inactive or inconclusive.
# What was measured:
# [1] = A CellTox Green Cytotoxicity Assay to monitor cytotoxicity in HepG2 cells - 8 hour (AID 1224890); note: nearly all actives have a fitted effect of over 45% in size
# Summary of the method: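 Fluorescent DNA-binding dye, 600 HepG2 cells/well, 5 h preincubation then compound in DMSO; same plates read at 0–40 h, 37 C.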
# [2] = qHTS assay to identify small molecule antagonists of the estrogen receptor alpha (ER-alpha) signaling pathway using the BG1 cell line in the presence of 0.1 nM 17-beta-estradiol - cell viability counter screen (AID 1259241); note: nearly all actives have a fitted effect of over 40% in size
# Summary of the method: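 Following 5 days in phenol red-free medium with charcoal-stripped serum, VM7Luc4E2 cells received test compounds alongside 0.1 nM 17beta-estradiol (final) at 37C for 22 hr. Live cells were then quantified via protease-substrate fluorescence.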
# [3] = qHTS assay to identify small molecule antagonists of the androgen receptor (AR) signaling pathway using the MDA cell line in the presence of 0.5 nM R1881 - cell viability counter screen (AID 1259242); note: nearly all actives have a fitted effect of over 45% in size
# Summary of the method: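 Human breast carcinoma MDA-kb2 cells, cultured without CO2, receive compounds alongside 0.5 nM (final) R1881 agonist. After 16 hr at 37C, viability is taken as live-cell protease signal.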
# [4] = target: Estrogen receptor (Homo sapiens) (UniProt P03372); experiment: qHTS assay to identify small molecule antagonists of the estrogen receptor alpha (ER-alpha) signaling pathway using the BG1 cell line in the presence of 0.1 nM 17-beta-estradiol (AID 1259244); note: nearly all actives have a fitted effect of over 50% in size
# Chain of Estrogen receptor (Homo sapiens) (P03372 whole entry, looked up): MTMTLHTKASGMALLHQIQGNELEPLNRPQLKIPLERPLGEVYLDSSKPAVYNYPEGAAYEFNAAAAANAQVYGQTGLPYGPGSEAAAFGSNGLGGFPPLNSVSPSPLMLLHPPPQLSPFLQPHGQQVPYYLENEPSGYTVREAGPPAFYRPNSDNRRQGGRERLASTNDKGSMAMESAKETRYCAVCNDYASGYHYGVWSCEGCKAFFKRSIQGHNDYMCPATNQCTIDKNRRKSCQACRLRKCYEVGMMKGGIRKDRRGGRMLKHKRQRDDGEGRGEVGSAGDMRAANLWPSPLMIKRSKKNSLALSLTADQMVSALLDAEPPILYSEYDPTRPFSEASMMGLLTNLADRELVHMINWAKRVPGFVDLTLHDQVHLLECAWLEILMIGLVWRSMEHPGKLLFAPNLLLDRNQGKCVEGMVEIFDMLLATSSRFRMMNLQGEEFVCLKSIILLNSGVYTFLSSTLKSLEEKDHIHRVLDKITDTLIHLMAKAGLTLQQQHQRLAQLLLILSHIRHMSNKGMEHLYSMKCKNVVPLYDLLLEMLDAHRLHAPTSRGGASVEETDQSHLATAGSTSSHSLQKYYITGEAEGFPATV
# Summary of the method: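 Seeding of stripped-serum-adapted VM7Luc4E2 cells, 24 h attachment, compound transfer, then 0.1 nM final 17beta-estradiol; after 22 h incubation, ONE-Glo reagent and luminescence reading.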
# [5] = qHTS assay to identify small molecule HDAC inhibitors (AID 1259364); note: potency is the fitted concentration of half-maximal effect;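 note: wild-type HCT-116 cells with endogenous class I/II HDAC activity; nearly all actives have a fitted effect of over 45% in size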
# Summary of the method: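 After a 2 hr compound incubation (37C, 5% CO2), HCT-116 cells seeded at 1,500/well the day before received HDAC-Glo reagent; signal read as luminescence after 30 min at room temperature.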
# [6] = qHTS assay to identify small molecule HDAC inhibitors - cell viability counter screen (AID 1259365); note: series mostly up to about 92 µM; nearly all actives have a fitted effect of over 50% in size
# Summary of the method: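 HCT-116 wild-type, overnight attachment; 2hr drug exposure, 37C; CellTiter-Glo luminescent ATP readout after 30min RT.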
# [7] = qHTS assay to identify small molecule agonists of the sonic hedgehog signaling (Shh) pathway - cell viability counter screen (AID 1259366); note: nearly all actives have a fitted effect of over 50% in size; note: potency is the fitted concentration of half-maximal effect
# Summary of the method: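 Compounds in DMSO were pin-transferred onto 3T3 Gli1-Luc cells that had settled 4hr; plates then stood 24hr at 37C and 5% CO2. One hour before the end, CellTiter-Fluor was added and fluorescence recorded.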
# [8] = qHTS assay to identify small molecule antagonists of the sonic hedgehog signaling (Shh) pathway - cell viability counter screen (AID 1259367); note: nearly all actives have a fitted effect of over 55% in size; note: potency is the fitted concentration of half-maximal effect
# Summary of the method: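 Viability was read by CellTiter-Fluor fluorescence in the same wells, reagent added 23 hr into compound treatment and incubated 1 hr at 37C. The 3T3 Gli1-Luc reporter cells (2,000/well) received conditioned medium after compound and ran 24 hr.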
# [9] = qHTS assay to identify small molecule agonists of the sonic hedgehog signaling (Shh) pathway (AID 1259368; calls by dose curve; note: nearly all actives have a fitted effect of over 15% in size; note: potency is the fitted concentration of half-maximal effect)
# Summary of the method: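 Stable NIH/3T3 Gli1-Luc reporter clone; 24 hr cpd exposure after a 4 hr settling period; luminescence endpoint.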
# [10] = qHTS assay to identify small molecule antagonists of the sonic hedgehog signaling (Shh) pathway (AID 1259369; calls by dose curve; note: nearly all actives have a fitted effect of over 45% in size; note: potency is the fitted concentration of half-maximal effect)
# Summary of the method: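 Gli1 transcriptional reporter (firefly Luc) in NIH/3T3 background, conditioned-medium activated. 24hr exposure, luminescence endpoint.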
# [11] = qHTS assay to identify small molecule agonists of the androgen receptor (AR) signaling pathway in the presence of an antagonist - cell viability counter screen (AID 1259379);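 note: MDA-kb2 human breast cancer cells carrying an MMTV luciferase reporter; series mostly up to about 92 µM; nearly all actives have a fitted effect of over 25% in size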
# Summary of the method: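 Counter screen for cell viability run in parallel with the AR agonist-mode luciferase assay. MDA-kb2 cells were co-treated with nilutamide (3.0uM final) and compounds, then incubated 16 hr at 37C, and CellTiter-Fluor fluorescence was measured.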
# [12] = qHTS assay to identify small molecule agonists of the estrogen receptor beta (ER-beta) signaling pathway - cell viability counter screen (AID 1259380); note: nearly all actives have a fitted effect of over 30% in size; note: potency is the fitted concentration of half-maximal effect
# Summary of the method: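 In this qHTS counter screen, HEK293T cells carrying an ER-beta/UAS beta-lactamase reporter, grown in 2% charcoal-stripped FBS, received compound for 16 hr; ATP-based CellTiter-Glo luminescence was then read after 30 min at room temperature.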
# [13] = qHTS assay to identify small molecule antagonists of the estrogen receptor beta (ER-beta) signaling pathway - cell viability counter screen (AID 1259382); note: nearly all actives have a fitted effect of over 55% in size; note: potency is the fitted concentration of half-maximal effect
# Summary of the method: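 HEK293T ER-beta-UAS-bla, 2% charcoal-stripped FBS; compounds + 1nM E2 16 hr 37C; CellTiter-Glo luminescence, 30 min RT.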
# [14] = target: Estrogen receptor (Homo sapiens) (UniProt P03372); experiment: qHTS assay to identify small molecule agonists of the estrogen receptor alpha (ER-alpha) signaling pathway in the presence of an antagonist (AID 1259383; calls by dose curve; note: nearly all actives have a fitted effect of over 15% in size; note: potency is the fitted concentration of half-maximal effect; for activation: top concentration of the series differs between compounds)
# Summary of the method: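 ER-alpha agonism measured under antagonist challenge: 10.0nM ICI-182,780 (final) plus compound, 15 concentrations, 22hr, VM7Luc4E2 ERE-luciferase cells. Read by luminescence.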
# [15] = qHTS assay to identify small molecule agonists or antagonists of the thyroid stimulating hormone receptor (TSHR) signaling pathway - wild type cell line counter screen (AID 1259384; calls by dose curve)
# Summary of the method: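 Counter screen in untransfected Hek293: compounds (15-point titration, triplicate) plus phosphodiesterase inhibitor Ro20-1724 added after 18 h plating; 30 min RT. Intracellular cAMP via competitive d2/cryptate immunoassay, 1 h incubation.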
# [16] = target: Estrogen receptor beta (Homo sapiens) (UniProt Q92731); experiment: qHTS assay to identify small molecule agonists of the estrogen receptor beta (ER-beta) signaling pathway (AID 1259377; active = well fitted activation curve with a large enough effect in the signal ratio in the repeat runs, not every such curve was filed as active; the % refers to the signal ratio)
# Chain of Estrogen receptor beta (Homo sapiens) (Q92731 whole entry, looked up): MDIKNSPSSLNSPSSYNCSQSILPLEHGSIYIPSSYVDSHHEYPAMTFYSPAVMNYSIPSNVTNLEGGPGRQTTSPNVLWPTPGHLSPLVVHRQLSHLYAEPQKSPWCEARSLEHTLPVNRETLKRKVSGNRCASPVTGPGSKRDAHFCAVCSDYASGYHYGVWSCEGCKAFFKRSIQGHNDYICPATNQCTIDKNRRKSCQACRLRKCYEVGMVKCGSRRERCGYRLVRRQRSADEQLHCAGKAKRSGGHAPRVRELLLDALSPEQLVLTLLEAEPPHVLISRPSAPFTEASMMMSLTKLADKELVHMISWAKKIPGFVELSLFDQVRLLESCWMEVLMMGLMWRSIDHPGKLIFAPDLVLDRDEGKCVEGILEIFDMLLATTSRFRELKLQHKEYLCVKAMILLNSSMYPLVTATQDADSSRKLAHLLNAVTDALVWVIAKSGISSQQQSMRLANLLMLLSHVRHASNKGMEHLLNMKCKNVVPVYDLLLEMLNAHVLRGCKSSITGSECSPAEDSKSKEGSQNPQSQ
# Summary of the method: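 qHTS in ER-beta-UAS-bla HEK293T cells: 6 hr settling, then 16 hr compound at 37C, then LiveBLAzer substrate 2 h at RT before fluorescence reading.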
# [17] = target: Estrogen receptor beta (Homo sapiens) (UniProt Q92731); experiment: qHTS assay to identify small molecule antagonists of the estrogen receptor beta (ER-beta) signaling pathway (AID 1259378; active = well fitted inhibition curve with a large enough effect in the signal ratio in the repeat runs, not every such curve was filed as active; the % refers to the signal ratio; note: potency is the fitted concentration of half-maximal effect)
# Summary of the method: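 Antagonist mode: compounds added to beta-lactamase reporter HEK293T ER-beta-UAS cells stimulated with E2 (1nM final), 16 hr at 37C. LiveBLAzer B/G FRET substrate, 2 hours room temperature, fluorescence read-out.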
# [18] = qHTS assay to identify small molecule phospholipidosis (PLD) inducers (AID 1259344; active = well fitted curve in the direction sought with a large enough effect; an effect the other way counts as inactive or inconclusive)
# Summary of the method: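 Phospholipid accumulation was scored by imaging: fixed, Hoechst-counterstained HepG2 cells stained with LipidTOX Red after 24 h compound exposure at 37 C. Read-outs were pit count and pit intensity per well or per cell, with amiodarone and DMSO controls.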
# [19] = target: Androgen receptor (Homo sapiens) (UniProt P10275); experiment: qHTS assay to identify small molecule agonists of the androgen receptor (AR) signaling pathway in the presence of an antagonist (AID 1259381; calls by dose curve; note: nearly all actives have a fitted effect of over 15% in size)
# Chain of Androgen receptor (Homo sapiens) (P10275 whole entry, looked up): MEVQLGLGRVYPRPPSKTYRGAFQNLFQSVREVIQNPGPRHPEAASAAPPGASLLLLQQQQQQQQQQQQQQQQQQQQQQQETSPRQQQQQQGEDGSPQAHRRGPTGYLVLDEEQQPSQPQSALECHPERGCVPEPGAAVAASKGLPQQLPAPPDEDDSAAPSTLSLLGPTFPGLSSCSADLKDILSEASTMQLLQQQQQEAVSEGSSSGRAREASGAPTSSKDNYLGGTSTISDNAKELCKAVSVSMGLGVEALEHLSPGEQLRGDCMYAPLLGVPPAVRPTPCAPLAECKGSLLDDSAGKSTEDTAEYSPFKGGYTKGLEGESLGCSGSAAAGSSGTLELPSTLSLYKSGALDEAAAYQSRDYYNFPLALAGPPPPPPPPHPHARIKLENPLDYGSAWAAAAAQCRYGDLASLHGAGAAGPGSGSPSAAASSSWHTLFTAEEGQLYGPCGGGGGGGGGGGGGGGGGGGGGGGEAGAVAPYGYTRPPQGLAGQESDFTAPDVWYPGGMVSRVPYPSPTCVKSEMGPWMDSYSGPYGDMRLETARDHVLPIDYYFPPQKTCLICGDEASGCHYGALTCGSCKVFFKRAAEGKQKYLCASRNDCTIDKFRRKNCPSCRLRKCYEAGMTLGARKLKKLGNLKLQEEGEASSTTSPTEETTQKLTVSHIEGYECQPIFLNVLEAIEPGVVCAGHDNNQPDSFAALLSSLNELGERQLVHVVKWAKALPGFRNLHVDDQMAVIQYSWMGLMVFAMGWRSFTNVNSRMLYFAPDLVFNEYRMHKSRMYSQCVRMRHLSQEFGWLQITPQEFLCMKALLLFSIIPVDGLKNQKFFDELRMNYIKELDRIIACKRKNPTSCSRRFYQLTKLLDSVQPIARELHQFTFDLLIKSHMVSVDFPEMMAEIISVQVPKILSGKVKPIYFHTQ
# Summary of the method: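 AR antagonist background: nilutamide 3.0uM final. Cell line: MDA-kb2, MMTV-driven luciferase, responsive to both AR and GR. Exposure 16hr, 37C, no CO2; ONE-Glo luminescence.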
Compound,Potency [1],Potency [2],Potency [3],Potency [4],Potency [5],outcome [6],Potency [7],Potency [8],Potency [9],Potency [10],Potency [11],Potency [12],Potency [13],Potency [14],outcome [15],Potency [16],Potency [17],Potency [18],Potency [19]
Cc1cc(C)n(CO)n1,inactive,inactive,inactive,inactive,inactive,inactive,inactive,inactive,inactive,inactive,inactive,inactive,inactive,inactive,inactive,,,,
O=[N+]([O-])c1cccc(I)c1,inactive,inactive,inactive,inactive,inactive,inactive,inactive,inactive,inactive,inactive,inactive,inactive,inactive,inactive,inactive,,,,
CC(C)(C)c1cc(C=O)cc(C(C)(C)C)c1O,inactive,inactive,inactive,inactive,inactive,inactive,inactive,inactive,inactive,inactive,inactive,inactive,inactive,inactive,inactive,inactive,inactive,,
O=C(O)c1cccnc1Nc1cccc(C(F)(F)F)c1,inactive,inactive,inactive,inactive,,inactive,inactive,,inactive,inactive,inactive,,,inactive,,,,inactive,
COc1ccc(/C(C)=C/C(=O)O)c(OC)c1,inactive,inactive,inactive,inactive,inactive,inactive,inactive,inactive,inactive,inactive,,inactive,inactive,inactive,inactive,inactive,inactive,,
CCOC(=O)CC(O)(CC(=O)OCC)C(=O)OCC,inactive,inactive,inactive,inactive,inactive,inactive,inactive,inactive,inactive,68.6 µM (active),inactive,inactive,inactive,inactive,inactive,inactive,inactive,,
CC(C)CC(C)(C)C,inactive,inactive,inactive,inactive,inactive,inactive,inactive,inactive,inactive,inactive,inactive,35.7 µM (active),31.8 µM (active),inactive,inactive,,,,
C=Cc1ccc(C=C)cc1,inactive,inactive,inactive,inactive,inactive,inactive,inactive,inactive,inactive,inactive,inactive,inactive,inactive,inactive,inactive,inactive,inactive,,
CC(C)(C)N,inactive,inactive,inactive,inactive,inactive,inactive,inactive,inactive,inactive,inactive,inactive,inactive,inactive,inactive,inactive,,,,
C=CC(=O)OCCCCCCCCCC,inactive,inactive,inactive,inactive,inactive,inactive,inactive,inactive,inactive,inactive,inactive,inactive,inactive,inactive,inactive,,,,
COc1ccc(C(=O)c2ccc(C)cc2)c(O)c1,inactive,inactive,inactive,inactive,,inactive,inactive,inactive,,inactive,inactive,inactive,inactive,inactive,inactive,,,inactive,
CC1(C)C(=O)NC(=O)N1CO,inactive,inactive,inactive,inactive,inactive,inactive,inactive,inactive,inactive,inactive,inactive,,inactive,inactive,inactive,inactive,inactive,,
O=c1c2ccccc2oc2ccccc12,inactive,inactive,inactive,inactive,17.2 µM (active),inactive,inactive,inactive,inactive,inactive,,inactive,inactive,inactive,inactive,,inactive,,
O=C(Nc1ccccc1)c1cc([N+](=O)[O-])ccc1Cl,inactive,inactive,inactive,inactive,inactive,inactive,61.1 µM (active),54.5 µM (active),inactive,21.7 µM (active),inactive,inactive,inactive,inactive,inactive,inactive,48.6 µM (active),,inactive
CCc1ccc2c(c1)C(=O)c1ccccc1C2=O,inactive,inactive,inactive,inactive,0.77 µM (active),inactive,inactive,inactive,6.86 µM (active),inactive,inactive,inactive,inactive,2.43 µM (active),inactive,,,,
OCCc1ccncc1,inactive,inactive,inactive,inactive,inactive,inactive,inactive,inactive,inactive,inactive,inactive,inactive,inactive,inactive,inactive,inactive,inactive,,
O=Cc1ccc(Cl)c([N+](=O)[O-])c1,inactive,inactive,inactive,inactive,inactive,inactive,27.3 µM (active),inactive,inactive,inactive,inactive,inactive,inactive,inactive,inactive,inactive,inactive,,
